From PubChem
Shown are actives, neighbours in structure and some others; about 2.8% of the full set was active somewhere.
SENP7 block = SENP7 protease inhibition | Q9BQF6 | recombinant SENP7, Z-RLRGG-aminoluciferin luminescence, 40 min | inhibition, % at 5 µM | actives 1.5% (n = 330,000) | AID 434973;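 active = inhibition above about 50% at the single test dose, limit read from the data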
HSP90 refold inh = inhibitors of HSP90 luciferase refolding in rabbit reticulocyte lysate; AID 1789; actives 0.91% (n = 290,000); luciferase refolding luminescence, 3 h; inhibition, % at 5.6 µM;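 active = inhibition above the screen-wide mean plus 3 SD, computed separately per campaign, cut at about 16% in these data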;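 also: inhibitors lower the luminescence because luciferase stays unfolded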
SENP8 block-1 = blocks the human protease SENP8. purified SENP8, Z-RLRGG-aminoluciferin cleavage, luminescence. Q96LD8. inhibition, % at 10 µM. actives 1.2% (n = 330,000). AID 2540; in the data active = inhibition above about 50%
Target sequence (Q96LD8 whole entry, looked up): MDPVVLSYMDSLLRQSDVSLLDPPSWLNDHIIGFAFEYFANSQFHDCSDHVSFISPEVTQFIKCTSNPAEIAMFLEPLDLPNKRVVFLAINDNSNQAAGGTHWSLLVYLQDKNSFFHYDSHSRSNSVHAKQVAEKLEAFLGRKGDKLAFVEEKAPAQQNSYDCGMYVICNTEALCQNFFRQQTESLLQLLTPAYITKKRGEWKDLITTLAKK
Platelet DG rel = modulates dense granule release in human platelets; AID 1663; actives 0.22% (n = 300,000); inhibition, %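 (compounds screened at 7.5 µM in platelet-rich plasma)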; human platelet-rich plasma, SFLLRN dense granule ATP release, luminescence;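 active = mean replicate score, as percent of positive control, at or above 50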
SENP6 inh = blocks the human protease SENP6. inhibition, % at 10 µM. Recombinant SENP6 catalytic domain, aminoluciferin luminescence. actives 1.8% (n = 330,000). AID 2599. Q9GZR1;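 active = inhibition above about 50% at the single tested dose, limit read from the data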
Target sequence (Q9GZR1 628-1112 limits assumed): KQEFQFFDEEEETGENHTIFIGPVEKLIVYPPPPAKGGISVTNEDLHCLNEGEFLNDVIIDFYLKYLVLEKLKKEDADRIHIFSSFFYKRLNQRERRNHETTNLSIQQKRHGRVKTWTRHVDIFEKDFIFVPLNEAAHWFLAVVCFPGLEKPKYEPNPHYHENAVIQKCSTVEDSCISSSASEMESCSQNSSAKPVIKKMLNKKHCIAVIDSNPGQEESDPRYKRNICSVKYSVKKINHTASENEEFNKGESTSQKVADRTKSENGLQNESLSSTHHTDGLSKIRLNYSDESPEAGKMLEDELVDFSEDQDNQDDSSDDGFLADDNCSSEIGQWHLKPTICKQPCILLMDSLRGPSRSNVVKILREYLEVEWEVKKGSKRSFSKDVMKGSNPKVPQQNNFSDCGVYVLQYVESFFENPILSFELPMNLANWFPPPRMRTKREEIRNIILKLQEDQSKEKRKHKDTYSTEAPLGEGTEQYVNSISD
SENP8 block-2 = blocks human SENP8 cleavage of Nedd8 substrate | Q96LD8 | recombinant SENP8, Nedd8 substrate fluorescence | inhibition, % at 20 µM | actives 0.64% (n = 360,000); in the data active = inhibition mostly above about 40%, no sharp cut-off; inactive = mostly below about 27%
SENP8 confirm = human SENP8 inhibition, confirmed | shares compounds with SENP7 block | Recombinant SENP8, Z-RLRGG-aminoluciferin luminescence, 60 min | inhibition, % at 12.5 µM | actives 40% (n = 6,200);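 active = mean inhibition across replicates above about 50%, limit read from the data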
SENP6 conf = confirmation of human SENP6 protease inhibitors; inhibition, % at 12.5 µM; recombinant SENP6, Z-RLRGG-aminoluciferin luminescence; shares compounds with SENP7 block; actives 58% (n = 6,200)
SENP7 confirm = human SENP7 inhibition, confirmed; inhibition, % at 12.5 µM; shares compounds with SENP7 block; actives 69% (n = 6,200); AID 488917; recombinant SENP7, Z-RLRGG-aminoluciferin luminescence, 40 min
Casp3 select = selectivity test for SENP inhibitors: human caspase-3 inhibition; shares compounds with SENP7 block; purified caspase-3, Z-DEVD-aminoluciferin luminescence, 60 min; inhibition, % at 12.5 µM; actives 60% (n = 6,200); AID 488918;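 active = mean inhibition above about 50%, limit read from the data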
Luc interf = luminescence interference (SENP counter-screen). shares compounds with SENP7 block. Pre-incubated SENP8/Z-RLRGG-aminoluciferin, luciferase luminescence interference. inhibition, % at 12.5 µM. actives 39% (n = 6,200);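 active = mean inhibition above about 50% when retested at one dose, limit read from the data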
Each line names hits and unclear results; the compound was inactive in the other large screens (follow-up assays come after a bar, where shown).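 The calls were made as follows, unless noted: active = mean inhibition above about 50% in the one-dose retest (limit read from the data); inactive = the rest.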

COc1ccccc1NC(=O)CCSc1ccc(C)cc1	SENP6 inh 50.7 | SENP8 confirm inactive | SENP6 conf inactive | SENP7 confirm 63.4 | Casp3 select inactive | Luc interf inactive
CN(C)S(=O)(=O)c1cccc(C(=O)N=C2N=C3C=CC(Cl)=CN3Cc3ccccc32)c1	SENP7 block 88.8, SENP8 block-1 68.8, SENP6 inh 91.1 | SENP8 confirm inactive | SENP6 conf inactive | SENP7 confirm inactive | Casp3 select 66.9 | Luc interf inactive
Oc1cccc2ccc(/C=C/c3c(F)cccc3Cl)nc12	SENP7 block 94, SENP8 block-1 85, SENP6 inh 95 | SENP8 confirm inactive | SENP6 conf 60 | SENP7 confirm inactive | Casp3 select 64 | Luc interf inactive
Cc1c(C(=O)NC2=NCCS2)oc2ccccc12	SENP7 block 85.5, SENP8 block-1 70.3, SENP6 inh 86.2 | SENP8 confirm 81.3 | SENP6 conf 83.3 | SENP7 confirm 97.8 | Casp3 select 92.9 | Luc interf 86.6
CCOc1ccc(NC(=O)c2ccc(OC)cc2)cc1	none
O=C(Nc1ccc(N2CCOCC2)c(Cl)c1)c1ccccc1F	none
CCOC(=O)Cc1csc(NC(=O)CSc2ncnc3c2cnn3-c2ccc(OC)cc2)n1	SENP7 block 52, SENP8 block-1 71, SENP6 inh 75 | SENP8 confirm inactive | SENP6 conf 69 | SENP7 confirm 59 | Casp3 select 84 | Luc interf inactive
C/C(=N\OC(=O)Nc1ccccc1)c1ccc(C)cc1	SENP7 block 73, SENP8 block-1 70, SENP6 inh 67 (no result: HSP90 refold inh) | SENP8 confirm 82 | SENP6 conf 83 | SENP7 confirm 96 | Casp3 select 79 | Luc interf 78
CC(=O)Nc1ccc(N=Nc2c(C)[nH]n(C(N)=S)c2=O)cc1	SENP7 block 67, SENP8 block-1 70, SENP6 inh 53 | SENP8 confirm 64 | SENP6 conf 66 | SENP7 confirm 93 | Casp3 select 92 | Luc interf inactive
COc1ccc(/C(N)=N/OC(=O)c2ccc3ccccc3c2)cc1OC	none (no result: SENP7 block, HSP90 refold inh, SENP8 block-1, Platelet DG rel, SENP6 inh)
CC(=O)c1cccc(NC(=O)c2oc(C)nc2C)c1	none
COc1ccc(OC)c(NC(=O)CSc2nnc(-c3cnccn3)n2C)c1	none
NC(=S)n1[nH]c(-c2ccc([N+](=O)[O-])cc2)c(N=Nc2cccc([N+](=O)[O-])c2)c1=O	none (no result: SENP7 block, SENP8 block-1, SENP6 inh)
O=C(Nc1ccccc1)c1ccc(COc2ccccc2)cc1	SENP7 block 63.5 | SENP8 confirm inactive | SENP6 conf inactive | SENP7 confirm inactive | Casp3 select inactive | Luc interf inactive
O=C1/C(=C/c2ccccc2)CCC1C1CCCC1 (stereo unspecified)	SENP7 block 64, SENP6 inh 73 | SENP8 confirm inactive | SENP6 conf inactive | SENP7 confirm inactive | Casp3 select inactive | Luc interf inactive
O=C1NC2=C(C(=O)CCC2)C(c2ccc3ncccc3c2)N1 (stereo unspecified)	SENP7 block 71.8 | SENP8 confirm inactive | SENP6 conf inactive | SENP7 confirm inactive | Casp3 select inactive | Luc interf inactive
c1ccc(SCc2nc3ccccc3[nH]2)cc1	none
CC(C)Cc1nnc(NC(=O)CC(=O)Nc2ccccc2C(=O)O)s1	SENP8 block-1 53, SENP6 inh 70 | SENP8 confirm inactive | SENP6 conf 67 | SENP7 confirm 88 | Casp3 select 89 | Luc interf 55
O=C1/C(=C\c2ccco2)CCC/C1=C\c1ccco1	none
COc1cc(C=O)ccc1OCc1ccccc1Br	SENP7 block 66.0, SENP8 block-1 70.0, SENP6 inh 75.3 | SENP8 confirm inactive | SENP6 conf 67.8 | SENP7 confirm 88.6 | Casp3 select 69.0 | Luc interf 73.4
CCSc1ccc(-c2ccc(C)cc2)nn1	none (no result: SENP7 block, SENP8 block-1, SENP6 inh)
CCOC(=O)C1CCN(Cc2ccc(O)c(OC)c2)CC1	SENP6 inh 96 | SENP8 confirm inactive | SENP6 conf inactive | SENP7 confirm inactive | Casp3 select inactive | Luc interf inactive
O=C(O/N=C1\CCCc2ccccc21)c1cccs1	SENP7 block 91, SENP8 block-1 86, SENP6 inh 88 | SENP8 confirm inactive | SENP6 conf 94 | SENP7 confirm 101 | Casp3 select 90 | Luc interf inactive
CCOC(=O)c1cccc(NC(=O)c2cccs2)c1	none
COc1ccccc1CNC(=O)c1cccc(S(=O)(=O)N(C)c2ccccc2)c1	none (no result: HSP90 refold inh, Platelet DG rel)
Cc1ccc([C@H]2C[C@@H](O)[C@H](n3cc(-c4ccc(F)cc4)nn3)CN2C(=O)C2CCCCC2)cc1	none (no result: SENP7 block, HSP90 refold inh, SENP8 block-1, Platelet DG rel, SENP6 inh)
N#Cc1ccccc1OCCN1C(=O)c2ccccc2C1=O	none
NC(=O)c1ccc(NC(=O)c2cccc(Oc3ccccc3)c2)cc1	SENP7 block 68 | SENP8 confirm inactive | SENP6 conf inactive | SENP7 confirm inactive | Casp3 select inactive | Luc interf inactive
Cc1ccc(SCCSc2nc(C)cc(=O)[nH]2)cc1	none
CC1=CN2C(=N)/C(=C/c3ccco3)C(=O)N=C2S1	SENP6 inh 52.4 | SENP8 confirm inactive | SENP6 conf inactive | SENP7 confirm 71.3 | Casp3 select 73.5 | Luc interf inactive
CC(C)(c1ccccc1)c1ccc(OCC(O)CNC2CCN(Cc3ccccc3)CC2)cc1 (stereo unspecified)	none
Cc1cc(C)c2sc(NC(=O)C3=COCCO3)nc2c1	SENP7 block 62, SENP6 inh 67 | SENP8 confirm inactive | SENP6 conf 65 | SENP7 confirm 89 | Casp3 select 56 | Luc interf inactive
COc1ccc(-c2ccc3sc4ccccc4c(=O)c3c2)cn1	SENP7 block 101, SENP6 inh 95 (no result: HSP90 refold inh) | SENP8 confirm inactive | SENP6 conf inactive | SENP7 confirm inactive | Casp3 select 74 | Luc interf inactive
CCOc1ccc2oc(C(=O)Nc3cc(C)ccn3)c(C)c2c1	SENP7 block 97.0, SENP8 block-1 89.5, SENP6 inh 93.1 (no result: HSP90 refold inh) | SENP8 confirm inactive | SENP6 conf 62.8 | SENP7 confirm 76.4 | Casp3 select 82.9 | Luc interf inactive
CCOC(=O)c1sc(-c2ccccc2)nc1C	none
COc1cc(C(=O)N2CCCC(c3cc(C(=O)NCc4ccccc4)no3)C2)cc(OC)c1C (stereo unspecified)	none (no result: SENP7 block, HSP90 refold inh, SENP8 block-1, Platelet DG rel, SENP6 inh)
Cc1oc(-c2ccoc2)nc1CN(CC1CCC(=O)N1)C(C)C (stereo unspecified)	none
